Measurements: the supplement of paper PMC6555819

How the values were obtained:
Test in all cases: PBM binding z-score (relative to random genomic background probes); higher = stronger binding; sequences stand for … in GC…GCGATTGACAGCGTAGAATGAAGG
[1] = system: FXR:RXRa (NR concentration 270 nM, RXRa partner concentration 90 nM)
Procedure, shortened: (§1)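 Antibodies against each partner of ligand-free nuclear receptor dimers (one per run) detected binding on custom Agilent 4×180K protein-binding microarrays after 1 h incubation. The double-stranded probes had 34-nt variable regions carrying direct-repeat seeds, single-nucleotide variants, half-site ablations and random human genomic background sequences. Binding z-scores, from regression-normalized fluorescence, use the random background probes as reference.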

[2] = system: LXRa:RXRa (NR concentration 270 nM, RXRa partner concentration 90 nM)
Procedure, shortened: as §1

[3] = system: LXRa homodimer (NR concentration 270 nM)
Procedure, shortened: as §1

[4] = system: LXRb:RXRa (NR concentration 270 nM, RXRa partner concentration 90 nM)
Procedure, shortened: as §1

[5] = system: LXRb homodimer (NR concentration 270 nM)
Procedure, shortened: as §1

[6] = system: PPARa:RXRa (NR concentration 270 nM, RXRa partner concentration 90 nM)
Procedure, shortened: as §1

[7] = system: PPARg:RXRa (NR concentration 180 nM, RXRa partner concentration 90 nM)
Procedure, shortened: as §1

[8] = system: PPARg:RXRa 270nM:90nM, anti-RXR (NR concentration 270 nM, RXRa partner concentration 90 nM)
Procedure, shortened: as §1

[9] = system: PPARg:RXRa 30nM:10nM, anti-RXR (NR concentration 30 nM, RXRa partner concentration 10 nM)
Procedure, shortened: as §1

[10] = system: PPARg:RXRa 90nM:30nM, anti-RXR (NR concentration 90 nM, RXRa partner concentration 30 nM)
Procedure, shortened: as §1

[11] = system: PPARg:RXRa DBDmut IVT, anti-RXR (DBD mutation: RXRa K156A/R161A, NR concentration 270 nM, RXRa partner concentration 90 nM)
Procedure, shortened: as §1

[12] = system: PPARg:RXRa IVT, anti-PPARg (NR concentration 270 nM, RXRa partner concentration 90 nM)
Procedure, shortened: as §1

[13] = system: PPARg DBDmut:RXRa IVT, anti-PPARg (DBD mutation: PPARg1 K132A/R137A, NR concentration 270 nM, RXRa partner concentration 90 nM)
Procedure, shortened: as §1

[14] = system: PPARg DBDmut IVT, anti-PPARg (DBD mutation: PPARg1 K132A/R137A, NR concentration 270 nM)
Procedure, shortened: as §1

[15] = system: PPARg homodimer (NR concentration 180 nM)
Procedure, shortened: as §1

[16] = system: PXR:RXRa (NR concentration 270 nM, RXRa partner concentration 90 nM)
Procedure, shortened: as §1

[17] = system: PXR homodimer (NR concentration 270 nM)
Procedure, shortened: as §1

[18] = system: RARa:RXR (NR concentration 270 nM, RXRa partner concentration 90 nM)
Procedure, shortened: as §1

[19] = system: RARa homodimer (NR concentration 270 nM)
Procedure, shortened: as §1

[20] = system: RARb:RXRa (NR concentration 270 nM, RXRa partner concentration 90 nM)
Procedure, shortened: as §1

Sequence | PBM binding z-score [1] | PBM binding z-score [2] | PBM binding z-score [3] | PBM binding z-score [4] | PBM binding z-score [5] | PBM binding z-score [6] | PBM binding z-score [7] | PBM binding z-score [8] | PBM binding z-score [9] | PBM binding z-score [10] | PBM binding z-score [11] | PBM binding z-score [12] | PBM binding z-score [13] | PBM binding z-score [14] | PBM binding z-score [15] | PBM binding z-score [16] | PBM binding z-score [17] | PBM binding z-score [18] | PBM binding z-score [19] | PBM binding z-score [20]
ACAAACAGGTGAGTGAAGGTAACTCAGCTGGACG | 0.326 | -0.0872 | -0.278 | -0.542 | -0.3 | 0.367 | 0.682 | 0.103 | 0.0977 | 0.229 | 1.21 | 1.19 | 0.208 | 0.336 | 0.244 | -0.255 | -0.143 | 0.192 | 0.0567 | 0.585
GGAACGATGGCATTCGAGTTGATAGCATGGCGAT | -0.471 | -0.604 | -0.706 | -0.979 | -1.12 | -0.689 | 0.643 | -0.465 | -0.325 | -0.434 | -0.377 | -0.247 | -0.636 | -0.427 | -0.633 | -0.0726 | -0.789 | -0.647 | -0.81 | -0.501
TGGCCTAGGTCATTGGGCCAGTATAGTACGCATC | 4.33 | 2.98 | -0.242 | 1.44 | -0.839 | 3.79 | 3.3 | 3.34 | 0.438 | 2.2 | 1.95 | 3.78 | -0.594 | -1.26 | 1.98 | 1.4 | -0.797 | 1.97 | -0.131 | 3.72
TGAATGAGGTGATAAGATCAGGGAACGTTGCAAA | 0.365 | -0.0507 | -0.391 | -0.155 | -0.466 | 1.08 | 0.727 | 1.24 | 0.758 | 0.92 | 1.64 | 2.01 | 0.612 | 0.281 | -0.472 | -0.0646 | -0.0145 | 0.43 | -0.23 | 0.351
GCGACTGGTGCATCAGCAGGTTACCATAACTTAA | -0.753 | -0.531 | -0.541 | -0.267 | -1.02 | -0.237 | -0.0578 | -0.215 | -0.641 | -0.986 | -0.556 | -0.572 | -1.07 | -0.356 | -0.496 | -0.248 | -0.653 | -0.046 | -1.22 | -0.228
TGAATGAGGTTATAAGATCAGGGAACGTTGCAAA | 1.18 | 1.31 | -0.538 | 0.8 | -0.0754 | 2.61 | 1.22 | 1.75 | 0.754 | 1.38 | 1.08 | 1.54 | 0.481 | 0.281 | -0.132 | 0.601 | -0.261 | 1.25 | 0.0131 | 1
ACTATTAGTTGAGACGAAGGCAACCGATAGGTTG | -0.426 | -0.372 | -0.315 | -0.554 | 0.221 | -0.644 | 0.452 | -0.4 | -0.441 | -0.372 | -0.511 | -0.28 | 1.16 | 0.396 | 0.149 | -0.912 | -0.243 | -0.552 | 0.662 | -0.23
